Compound activity (PubChem BioAssay)
Compounds with a hit are over-represented: about 11% of the library has one in this group of screens.
AMA1-RON2 inh = qHTS for Inhibitors of AMA1-RON; Towards Development of Antimalarial Drug Lead: Primary Screen; 360,000 compounds, 0.2% hits; AlphaScreen AMA1-biotinylated RON2 peptide binding; Plasmodium falciparum AMA1 (3D7) - RON2 peptide interaction; AID 720542, 2013; Potency, µM (top dose mostly 58.2 µM), for the others: at the top dose activity change, negative = inhibition, most hits filed as inhibitors;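 further: 0% = vehicle wells and -100% = peptide control; nearly all actives have a fitted effect of over 45% in size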
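AMA1 (3D7) with his tag at 25 nM final met compounds first, then biotinylated RON2 peptide at 25 nM; detection used donor plus acceptor beads, 10 µg/mL apiece, read by AlphaScreen after 30 min at room temperature.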
Sm TGR inh = qHTS Assay for the Inhibitors of Schistosoma Mansoni Peroxiredoxins; AID 485364, 2010; Schistosoma mansoni thioredoxin glutathione reductase (TGR), Q962Y6; 360,000 compounds, 3% hits; Potency, µM (doses to about 114 µM), inactives show at the top dose activity change, negative = inhibition, usual class: inhibitors; purified TGR, DTNB reduction, TNB absorbance 405 nm; further: on the % scale 0 is the no-effect control and ±100 the full control effect; nearly all actives have a fitted effect of over 60% in size
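First, TGR (20 nM dispensed) and NADPH were mixed with compound. Second, a 15 min room-temperature incubation followed. Third, further NADPH and then DTNB were added to start the reaction. Finally, TNB absorbance was monitored kinetically.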
Pf growth 48h = Primary qHTS for delayed death inhibitors of the malarial parasite plastid, 48 hour incubation; P. falciparum luciferase growth in erythrocytes, 48 h; Potency, µM (titrated, usually from 28.7 µM), for inactives: top-dose activity change, negative = inhibition, actives largely listed as inhibitors; 310,000 compounds, 5.9% hits; further: on the % scale 0 is the no-effect control and ±100 the full control effect
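Read-out is firefly luciferase luminescence from an integrated reporter in P. falciparum, so falling signal marks reduced parasite growth. Infected erythrocytes were at 2% hematocrit and 0.1% parasitemia (final) in Albumax-supplemented RPMI 1640.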
Pf growth 96h = Primary qHTS for delayed death inhibitors of the malarial parasite plastid, 96 hour incubation | 320,000 compounds, 6.9% hits | Potency, µM (doses to about 28.7 µM), for inactives: top-dose activity change, negative = inhibition, most hits filed as inhibitors | AID 504834, 2011 | P. falciparum luciferase reporter growth, 96 h; further: on the % scale 0 is the no-effect control and ±100 the full control effect
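Luminescence readout: decreased luciferase signal marks inhibited growth of reporter-expressing P. falciparum in infected red cells (2% hematocrit, 0.05% parasitemia final), exposed to compound two generations (96 h, 37 C, 5% CO2).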
NS1 inh = qHTS Assay for Inhibitors of Influenza NS1 Protein Function | Potency, µM (series often up to 46.1 µM), without a hit: at the highest dose activity, positive = more growth | 270,000 compounds, 0.4% hits; calls by dose curve; further: actives are rising curves; nearly all actives have a fitted effect of over 50% in size
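In this qHTS, NS1 from influenza A is expressed in budding yeast, where it slows growth. Cells are switched from glucose to 2% galactose medium (pH 6.0, -URA), treated with compound, and growth recovery is read at OD600.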
An asterisk follows results filed as active; u = inconclusive; x = no result given; [ ] = remark or other dose. Unless noted, the call rests on the fitted dose curve; in most records, active means well fitted curve in the direction sought with a large enough effect; inconclusive means small, poorly fitted or top-dose-only effect, or another doubt; inactive means no such curve, though single readings can be large; an effect the other way counts as inactive or inconclusive. Potency means the concentration at half of the fitted maximal effect.

SMILES | AMA1-RON2 inh | Sm TGR inh | Pf growth 48h | Pf growth 96h | NS1 inh
CN(C)S(=O)(=O)c1ccc(Cl)c(NC(=O)CN2CCCCCC2)c1 | -0.2% | -9.1% | u | -1.3% | x
Cc1cccc(-c2nc3c4ccccc4n(Cc4cccc(Cl)c4)c(=O)n3n2)c1 | x | -1.7% | x | x | x
N#Cc1ccc(CN2CCN(C(=O)c3cccc(S(=O)(=O)N4CCCCCC4)c3)CC2)cc1 | -4.7% | -19.8% | u | u | x
Cc1[nH]n(-c2ccccc2)c(=O)c1-c1cccc(Cl)c1 | 0.0% | 3.6% | 1.65µM* | 1.47µM* | -55.9%
COC(=O)c1cnn(-c2ccc(C(=O)Nc3ccc(C(C)=O)cc3)cc2)c1N | x | -1.4% | 5.22µM* | u | x
O=C(NCC1CCCO1)C(c1cccs1)N(Cc1ccccc1Cl)C(=O)c1ccc(-c2ccccc2)[nH]1 (stereo not given) | -18.7% | -8.0% | 5.22µM* | 18.6% | 26.4%
CCc1nnc(NC(=O)CCS(=O)(=O)c2ccccc2)s1 | 5.6% | 22.4µM* | 7.0% | 1.7% | -0.9%
O=c1c2ccccc2nc2n1CCS2(=O)=O | -4.5% | 22.4µM* | 10.3% | -4.8% | 0.9%
Cc1ccc(-c2nc3sc(CCNC(=O)c4ccco4)c(C)n3n2)cc1 | x | 13.3% | x | x | x
COc1cccc(C(=O)C2CCCN(Cc3cccc(C)n3)C2)c1 (stereo not given) | 4.8% | 9.0% | 2.94µM* | u | 1.1%
Cc1ccc(C)c(NC(=O)CN(C)C(=O)c2ccccc2OCc2ccc(Cl)cc2)c1 | -5.5% | 3.1% | u | u | x
CN(C(=O)c1cccc(NC(=O)Cc2ccc(NC(=O)C3CCCN(C(=O)c4ccccc4)C3)cc2)c1)C1CCCC1 (stereo not given) | 14.6% | x | x | x | x
CCOC(=O)c1c(NC(=S)Nc2ccc(OCC)cc2)sc2c1CCN(C)C2 | -3.3% | -34.0% | 8.28µM* | 3.7µM* | -8.1%
Cn1c(SCc2ccccc2)nnc1-c1ccc2nonc2c1 | -2.1% | 8.9% | 8.5% | 64.3% | -2.0%
COc1ccccc1N1CCN(C(=O)c2ccc(COc3cccc4c3OC(C)(C)C4)cc2)CC1 | -20.7% | -6.8% | 10.4µM* | u | x
COc1ccccc1N1CCN(C(=O)c2cc3c(=O)n(C)c4ccccc4c3n2C)CC1 | -2.2% | -3.3% | x | 7.38µM* | -36.0%
CC1(C(=O)Nc2cccc(OC(F)(F)F)c2)Cc2c(-c3ccc4c(c3)OCO4)ccnc2O1 (stereo not given) | -7.3% | x | x | x | x
CC(=O)c1ccc(S(=O)(=O)N(C)CCCC(=O)N2CCN(c3ncccn3)CC2)cc1 | 2.0% | -6.9% | u | 11.7µM* | x
CC(C)(C)C1=CC(=O)C(N2CCOCC2)=CC1=O | -25.3% | -19.6% | 10.4µM* | 14.7µM* | -18.0%
CCN(CC)c1nn2c(=O)c(C(=O)NCc3cccc(C)c3)cnc2s1 | x | 0.1% | x | x | x
CC(NC(=O)c1cccc(N2CCCC2=O)c1)c1ccc2c(c1)OCCO2 (stereo not given) | 9.2% | -2.0% | u | 11.7µM* | -3.4%
CCOC(=O)C(NC(=O)C(Cc1ccc(N(CCCl)CCCl)cc1)NC(C)=O)C(C)C (stereo not given) | -0.3% | x | -18.2% | 3.6% | 1.4%
CCN(CC)c1ccc(C2NC(=O)NC(C)=C2C(=O)Nc2ccccc2)cc1 (stereo not given) | -9.7% | -1.2%[11.4 µM] | x | 2.62µM* | -8.3%
CC(C)Nc1nc(NC(C)C)nc(N(C)N)n1 | -0.9% | 7.4% | x | 3.7µM* | 8.3%
Cc1ccc(/C=C2/NC(=O)N(c3ccccc3)C2=O)o1 | 33.6% | 31.6µM* | 103.6% | -6.4% | -24.5%
SMILES | AMA1-RON2 inh | Sm TGR inh | Pf growth 48h | Pf growth 96h | NS1 inh
Cc1cc(C)cc(NC(=S)N=Nc2c(O)n(C)c3ccc(S(=O)(=O)N4CCOCC4)cc23)c1 | 24.3% | 40.6% | 2.08µM* | u | 11.9%
O=C(CCN1CCOCC1)NCC(=O)Nc1ccc(Br)cc1C(=O)c1ccccc1 | -7.2% | -7.9% | 11.3% | 13.1µM* | -1.3%
Cc1ccc(CNc2oc(-c3ccco3)nc2S(=O)(=O)c2ccccc2)cc1 | -16.8% | 0.0% | 10.4µM* | u | -11.3%
COc1ccc(Br)c(C(=O)OCC(=O)N2CCC(Cc3ccccc3)CC2)c1 | -9.7% | -5.1% | 13.1µM* | -6.9% | x
CCOC(=O)c1sc2nc(C)nc(NCc3ccc(Cl)cc3)c2c1C | 6.0% | 7.1% | 9.28µM* | u | -12.7%
CCCNC(=O)C1(C)CCN(C(=O)COc2ccc(Cl)cc2Cl)C1 (stereo not given) | 5.5% | x | x | x | x
COc1cc(C2=NOC(C(=O)Nc3c(C)n(C)n(-c4ccccc4)c3=O)C2)cc(OC)c1OC (stereo not given) | 2.7% | -3.6% | 6.0% | 36.8% | -2.6%
CCOC(=O)N1CCN(C(=O)c2ccc(-n3c(C)ccc3C)cc2)CC1 | 2.7% | 2.6% | u | 10.4µM* | 5.4%
CCOc1ccc(CNC(=O)CCS(=O)(=O)Cc2ccc(C)cc2)cc1OC | 5.1% | -8.7% | 7.0% | 58.4% | x
CC(=O)c1ccc(NC(=O)C2CCCN(S(=O)(=O)c3cn(C)cn3)C2)cc1 (stereo not given) | x | 1.2% | x | x | x
CC(C)c1ccc(OCC(=O)Nc2cccc(C(=O)Nc3ccccc3C(=O)O)c2)cc1 | 3.5% | -4.8% | u | 9.28µM* | 7.8%
CCCCNC(=O)COC(=O)c1ccc(C)c(NC(=O)c2ccco2)c1 | 0.0% | -1.2% | -0.4% | -0.1% | x
COc1ccc(C2C(C#N)=C(N)Oc3n[nH]c(C)c32)cc1Cn1nc(C)c([N+](=O)[O-])c1C (stereo not given) | -1.0% | -4.3% | -13.9% | u | 17.6%
CC1(C)Cc2c(c(-c3ccco3)nc3sc4c(NCCN5CCOCC5)ncnc4c23)CO1 | -4.5% | 39.8µM* | 8.28µM* | u | 3.8%
Cc1ccc(S(=O)(=O)N2CCN(C(=O)COC(=O)c3cccc(Cl)c3)CC2)c(C)c1 | 3.4% | -11.9% | -23.6% | -29.7% | x
CCOc1cccc(/C=N/Nc2ccc(S(=O)(=O)N(CC)CC)cn2)c1O | 41.5% | -1.4% | 2.94µM* | 2.62µM* | 14.6%
CN(C)c1ccc(/C=C/C=C2/SC(=S)N(c3ccccc3)C2=O)cc1 | 2.51µM* | -33.6% | 118.5% | 9.4% | x
COc1ccc(-c2nn(CCC#N)cc2C=C(C#N)C#N)cc1 | 10.2% | 25.1µM* | -14.9% | 4.5% | 1.6%
